Compounds with a hit are over-represented: about 7.5% of the library has one in this group of screens.
Gal4-VP16 FLuc: counter-screen for ROR gamma inhibitors: Gal4-VP16 reporter; Drosophila S2 Gal4-VP16 UAS-luciferase, luminescence, 20 h; Potency, µM (series often up to 53.6 µM), most hits filed as inhibitors; 310,000 tested, 3.5% active;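 also: Gal4-VP16 expression switched on by copper sulfate through the metallothionein promoter; nearly all actives have a fitted effect of over 50% in size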
TSHR antagonist: antagonists of human thyroid stimulating hormone receptor; P16473; TSHR-expressing cells, TSH-stimulated cAMP HTRF, 2 h; stronger effect = lower value; activity change, negative = inhibition, % at 11.5 µM; 330,000 tested, 0.2% active;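 active = activity change below a set negative limit, meaning inhibition stronger than a set level, cut at about -70% in these data; inconclusive = activity change between two set negative limits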
Target sequence (P16473 whole entry, looked up): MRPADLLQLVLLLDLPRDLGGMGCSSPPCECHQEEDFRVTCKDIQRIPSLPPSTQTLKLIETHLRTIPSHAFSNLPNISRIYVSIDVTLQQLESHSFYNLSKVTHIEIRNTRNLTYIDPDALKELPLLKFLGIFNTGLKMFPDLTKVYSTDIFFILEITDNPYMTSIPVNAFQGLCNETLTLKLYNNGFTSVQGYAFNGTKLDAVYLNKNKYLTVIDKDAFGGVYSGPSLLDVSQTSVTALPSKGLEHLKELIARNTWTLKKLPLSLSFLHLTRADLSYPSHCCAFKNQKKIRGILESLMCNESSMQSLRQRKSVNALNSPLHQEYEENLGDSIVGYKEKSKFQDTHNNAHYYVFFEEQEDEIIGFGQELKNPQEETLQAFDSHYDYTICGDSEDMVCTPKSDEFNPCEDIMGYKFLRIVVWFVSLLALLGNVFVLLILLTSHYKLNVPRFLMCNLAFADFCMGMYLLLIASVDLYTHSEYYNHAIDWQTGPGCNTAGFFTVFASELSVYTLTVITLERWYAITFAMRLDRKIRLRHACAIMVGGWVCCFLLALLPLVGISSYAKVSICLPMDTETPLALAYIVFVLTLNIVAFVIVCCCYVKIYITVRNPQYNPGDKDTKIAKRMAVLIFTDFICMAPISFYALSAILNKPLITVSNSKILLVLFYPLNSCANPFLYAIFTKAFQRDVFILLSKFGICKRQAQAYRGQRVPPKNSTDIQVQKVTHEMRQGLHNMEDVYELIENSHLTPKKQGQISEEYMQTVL
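Competitive HTRF cAMP read-out (cryptate anti-cAMP antibody, cAMP-d2; 30 min, room temperature) in freshly harvested TSHR cells. Compounds added before TSH at EC80 (4nM final), followed by 2 hours' incubation at 37 deg C.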
ELG1 repair inh: ELG1-dependent DNA repair inhibition; HEK293T ELG1-luciferase reporter, luminescence, 16 h; DNA damage induced by 5-fluorouridine; Potency, µM (highest dose often 46.1 µM), hits mostly inhibitors; 330,000 tested, 2.3% active; AID 504467; also: nearly all actives have a fitted effect of over 55% in size
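Quantitative HTS, concentration-response format. 2,000 cells/well co-treated with 5-fluorouridine and compound, 16 hr in 5% CO2 at 37 °C; ONE-Glo luminescence read after 30 min.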
RORg inh: inhibitors of mouse ROR gamma transcriptional activity | P51450 | Drosophila S2 Gal4-RORgamma UAS-luciferase reporter, 20 h | Potency, µM (titrated, usually from 53.6 µM), most hits filed as inhibitors | 310,000 tested, 5.4% active | AID 2551; also: nearly all actives have a fitted effect of over 60% in size
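Read-out: Photinus luciferase luminescence; inhibitors lower reporter signal. Insect Schneider cells with Gal4-ROR gamma fusion under metallothionein promoter, UAS reporter; 700 uM final copper sulfate induction, 20 hr, ambient temperature.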
B2AR arrestin: recruits beta-arrestin to the human beta2-adrenergic receptor. AID 492947. 330,000 tested, 0.02% active. beta-arrestin recruitment to beta2AR, cell-based reporter. Potency, µM (titrated, usually from 46.1 µM), usual class: activators; also: nearly all actives have a fitted effect of over 65% in size
Large screens that a line does not name were inactive. Unless noted, calls follow the shape of the dose curve; as a rule, active = well fitted curve in the direction sought with a large enough effect; inconclusive = small, poorly fitted or top-dose-only effect, or another doubt; inactive = no such curve, though single readings can be large; an effect the other way counts as inactive or inconclusive.

O=S(=O)(Nc1ccc2nc(C(F)(F)F)[nH]c2c1)c1ccccc1	ELG1 repair inh 10µM, RORg inh inconclusive
O=C(NC(=S)NC1CCCc2ccccc21)c1ccc(F)cc1 (centres undefined)	Gal4-VP16 FLuc 16µM, ELG1 repair inh inconclusive, RORg inh 8.9µM
COc1ccc(C2(c3ccc(OC)cc3)NC(=O)N(CC(=O)NCC(C)c3ccccc3)C2=O)cc1 (centres undefined)	none (no result: Gal4-VP16 FLuc, RORg inh)
c1ccc(Oc2ccc(-c3ccnc4nc(N5CCOCC5)nn34)cc2)cc1	ELG1 repair inh 18µM, RORg inh inconclusive
COc1ccc(C2c3ccc(O)cc3Oc3ncn(Cc4ccco4)c(=N)c32)cc1OC (centres undefined)	none
CN(CC(=O)Nc1cccc(F)c1)C(=O)CCCc1nc2ccccc2c(=O)[nH]1	none (no result: Gal4-VP16 FLuc, RORg inh)
O=C1N/C(=C/c2cccn2-c2ccccc2)C(=O)N1Cc1ccc(F)cc1	Gal4-VP16 FLuc 10µM
COCCNC(=S)N(c1ccccc1)C(C)C	none
Cc1cc(CNC(=O)COc2ccccc2)c2ccccc2n1	ELG1 repair inh inconclusive, RORg inh inconclusive
O=C(Nc1cccc(NC(=O)c2cncc(Br)c2)c1)c1cncc(Br)c1	ELG1 repair inh 20.6µM
Cc1cc(C)n2nc(SCC(=O)N(CCC#N)c3ccc(F)cc3)nc2n1	none (no result: Gal4-VP16 FLuc, RORg inh)
CCn1c(-c2cc(-c3ccccc3)sc2N)n[nH]c1=S	Gal4-VP16 FLuc 13µM, ELG1 repair inh inconclusive, RORg inh 4µM
Fc1ccc(/C=N/Nc2cc(N3CCOCC3)ncn2)cc1	Gal4-VP16 FLuc inconclusive, ELG1 repair inh inconclusive, RORg inh inconclusive
Cn1cccc1/C=C1\CCc2ccccc2C1=O	ELG1 repair inh inconclusive, RORg inh 13µM
Cc1cccc(Nc2cc(Cl)nc(SCC(=O)O)n2)c1C	none (no result: TSHR antagonist, ELG1 repair inh, B2AR arrestin)
CCOC(=O)C1CCCN(CC(=O)Nc2nccs2)C1 (centres undefined)	none
CCC(c1nnnn1CS(=O)(=O)c1ccc(C)cc1)N1CCN(c2nc3ccccc3s2)CC1 (centres undefined)	ELG1 repair inh 8.2µM
CC1CCCCN1CCn1c(=S)[nH]c2cc3c(cc2c1=O)OCO3 (centres undefined)	Gal4-VP16 FLuc inconclusive, RORg inh 11µM
Cc1nn2c(NCCCN(C)C)c3c(nc2c1-c1ccccc1)CCCC3	RORg inh inconclusive
C=CCn1c(O)c(N=NC(=S)Nc2ccccc2F)c2ccccc21	Gal4-VP16 FLuc 1.78µM, ELG1 repair inh 6.51µM, RORg inh 0.794µM
C[C@H]1C(=O)N(S(=O)(=O)c2ccc([N+](=O)[O-])cc2)[C@H]1c1ccc(F)cc1	none (no result: TSHR antagonist, ELG1 repair inh, B2AR arrestin)
Cc1ccc(-c2onc3ccc(C4OCCO4)cc23)cc1	ELG1 repair inh inconclusive
Cn1nc(-c2ccc(Cl)cc2)c2cc(C(=O)N3CCN(C(=O)c4ccco4)CC3)sc21	Gal4-VP16 FLuc inconclusive, ELG1 repair inh 8.2µM
Cc1n[nH]c(C)c1CCc1nc2c3ccccc3nc(SCC(N)=O)n2n1	ELG1 repair inh 23.1µM
CS(=O)(=O)Nc1ccc([N+](=O)[O-])cc1OC1CCCCC1	none (no result: TSHR antagonist, ELG1 repair inh, B2AR arrestin)
COc1ccc(C)cc1NC(=O)Nc1ccc(Br)cn1	RORg inh 10µM
Cc1ccc(-c2cc3c(nn2)-c2ccccc2C3=O)cc1	Gal4-VP16 FLuc 2µM, ELG1 repair inh inconclusive, RORg inh 1.12µM
COc1ccc(Cl)cc1NC(=S)NNC(=O)C1(C)CC1(Cl)Cl (centres undefined)	none
O=C(Nc1ccc(F)cc1)c1cc(-c2ccccn2)nc2c(Cl)cccc12	RORg inh 13µM
NC(=S)N/N=C/c1ccc(-c2ccc(SC(F)F)cc2)o1	Gal4-VP16 FLuc 1.1µM, ELG1 repair inh inconclusive, RORg inh 0.5µM, B2AR arrestin inconclusive
NNC(=O)C(Cc1cnc[nH]1)NC(=O)OCc1ccccc1 (centres undefined)	RORg inh inconclusive
O=C(NCCc1ccc(C(F)(F)F)cc1)C1CCC(=O)N(CCCN2CCCC2=O)C1 (centres undefined)	none
Cn1c(=O)c2c(-c3ccccc3)n(-n3cnnc3)cc2n(C)c1=O	Gal4-VP16 FLuc inconclusive, ELG1 repair inh inconclusive, RORg inh 18µM, B2AR arrestin inconclusive
Cc1ccccc1NC(=O)CN1CCN(C)CC1	none
COc1cc(C(=O)N/N=C/C2CC=CCC2)cc(OC)c1OC (centres undefined)	Gal4-VP16 FLuc inconclusive
COc1ccc(S(=O)(=O)N2CCOCC2)cc1NC(=O)Cc1c(Cl)cccc1Cl	none
Cc1cc(C)c2[nH]c(=O)c(CN(Cc3cccs3)C(=S)NCC3CCCO3)cc2c1 (centres undefined)	ELG1 repair inh 26µM, RORg inh inconclusive
O=C(Nc1ccc(S(=O)(=O)N2CCCC2)cc1)c1ccc(OCC2CCCO2)cc1 (centres undefined)	Gal4-VP16 FLuc inconclusive, ELG1 repair inh inconclusive
COc1ccc(N(C)S(=O)(=O)c2cccc(C(=O)Nc3nc(C)cs3)c2)cc1	TSHR antagonist inconclusive, ELG1 repair inh inconclusive (no result: Gal4-VP16 FLuc, RORg inh)
Cc1cccc(NC(=S)N/N=C2/CCCCc3ccccc32)c1	Gal4-VP16 FLuc 6.31µM, RORg inh 2.82µM
O=S(=O)(CCN1CCN(C(c2ccccc2)c2ccccc2)CC1)C(F)(F)F	Gal4-VP16 FLuc 15.8µM, RORg inh inconclusive
CC(Nc1oc(-c2ccccc2)nc1-c1ccc(C(F)(F)F)cc1)c1ccccc1 (centres undefined)	none (no result: TSHR antagonist, ELG1 repair inh, B2AR arrestin)
Cc1ccc2c(c1)nnn2C1CCN(S(=O)(=O)c2cccc(S(=O)(=O)N(C)C)c2)CC1	ELG1 repair inh 21µM
COc1ccc(C(C)=O)cc1COC(=O)c1cnc(Cl)c(Cl)c1	none
Cc1csc(NC(=O)c2ccc(Br)s2)n1	Gal4-VP16 FLuc inconclusive, ELG1 repair inh inconclusive, RORg inh 10µM
COc1ccc(CCNC(=O)Cc2ccc(OCc3ccccc3)c(OC)c2[N+](=O)[O-])cc1OCc1ccccc1	Gal4-VP16 FLuc 3.16µM, ELG1 repair inh inconclusive, RORg inh inconclusive
O=C(c1ccccc1)c1ccc(Cn2cc(-c3ccccc3)nn2)cc1	Gal4-VP16 FLuc 10µM, ELG1 repair inh inconclusive, RORg inh inconclusive
CC(=O)Nc1ccc(NC(=O)CNS(=O)(=O)c2ccc(C)cc2)cc1	Gal4-VP16 FLuc inconclusive, RORg inh 10µM
CCOC(=O)C1CCN(CC(=O)Nc2c(C(=O)OC)[nH]c3ccccc23)CC1	ELG1 repair inh inconclusive
COCCN(C(=O)CSc1nc(N)cc(=O)[nH]1)c1c(N)n(Cc2ccccc2)c(=O)[nH]c1=O	none (no result: Gal4-VP16 FLuc, RORg inh)
CCCSc1nnc(NC(=O)c2nc(SC)ncc2Cl)s1	RORg inh 13µM
COc1ccc(OC(=O)C(C)N2C(=O)c3ccccc3C2=O)cc1 (centres undefined)	none
Cc1ccsc1/C=N/NC(=O)c1nnn(-c2nonc2N)c1-c1ccc2c(c1)OCO2	Gal4-VP16 FLuc inconclusive, ELG1 repair inh inconclusive, RORg inh 10µM
COC(=O)c1sc2ccccc2c1NC(=O)c1ccc(S(=O)(=O)N2CC(C)CC(C)C2)cc1 (centres undefined)	none
CC(C)CCNC(=O)c1cnn2c(C(F)(F)F)cc(-c3ccco3)nc12	ELG1 repair inh inconclusive
Cn1c(=O)c2c(nc(NCc3ccccc3)n2Cc2ccc(F)cc2)n(C)c1=O	Gal4-VP16 FLuc 14.1µM, ELG1 repair inh inconclusive, RORg inh inconclusive
C[C@H](NC(=O)c1[nH]cnc1C(=O)Nc1ccccc1)C(=O)OC(C)(C)C	Gal4-VP16 FLuc 11µM, ELG1 repair inh inconclusive, RORg inh 2.8µM
CCc1cccc(CC)c1NC(=O)CN1CCN(S(=O)(=O)c2ccccc2)CC1	none (no result: Gal4-VP16 FLuc, RORg inh)
